Reference: PubChem BioAssay AID1259343 (VanderVen Lab, College of Veterinary Medicine, Cornell …, 2017)
About 2,900 (47%) of roughly 6,200 compounds were called active. No stated cut-off is given here; in the data, active means inhibition above about 50%; inactive means the rest. The set was probably picked from earlier hits. The list shows a part of the results.

Assay: Mycobacterium tuberculosis growth inhibition, primary screen (AID 1259343)
Conditions: inhibition: at 10 µM, stronger effect = higher value; outcome: 10 uM
With `OC(c1cc(F)cc(Cl)c1)c1ncc(-c2ccc(Cl)cc2)[nH]1` (configuration not stated) the inhibition was 86.1% (active). With `Cc1ccc(S(=O)(=O)NC(C)c2ccc(Cl)cc2Cl)s1` (configuration not stated) the inhibition was 42.2% (inactive). For `CCOc1ccc2c(c1)C=C(C(=O)NCc1ccco1)CO2`, the inhibition was -9.65% (inactive). In the case of `CSc1nnc(SCc2ccc([N+](=O)[O-])cc2)s1`, the inhibition is reported as -12.4% (inactive). With `CC(C)=CCc1c(O)cc2occ(-c3ccc4c(c3)OCO4)c(=O)c2c1O` the inhibition was 68.8% (active). In the case of `Cc1cc(C)n(C(C)CNS(=O)(=O)c2ccc(C)c(C)c2)n1` (configuration not stated), the inhibition is reported as -27.8% (inactive). In the case of `Cc1ccc(C(C)CCN2CCC(C(=O)Nc3ccc(-n4cccn4)cc3)CC2)o1` (configuration not stated), the inhibition is reported as 81.8% (active). For `O=C(NCC1COc2ccccc2O1)c1ccc2c(c1)CCC2` (configuration not stated), the inhibition was 66.8% (active). In the case of `N#CC(=Cc1ccc(O)cc1)c1ccc([N+](=O)[O-])cc1`, the inhibition is reported as 27.9% (inactive). With `Fc1ccc(CSc2ncnc3c2nnn3Cc2ccc(F)cc2)cc1` the inhibition was -6.41% (inactive). For `N#Cc1ccc(CNc2ccc(F)cc2Cl)cc1`, the inhibition was -56.2% (inactive). In the case of `O=C(O)C1CCN(C(=O)c2ccc(-c3ccc(Cl)cc3)s2)CC1`, the inhibition is reported as 1.69% (inactive). For `COc1cccc(Cc2nsc(Oc3ccc(CC(=O)O)cc3)n2)c1`, the inhibition was 88.3% (active). With `Cc1ncsc1CCOC(=O)CC12CC3CC(CC(C3)C1)C2` the inhibition was 103% (active). For `O=C(c1cnc2cc3c(cc2c1)OC1(CCCC1)O3)c1ccccc1O`, the inhibition was -7.11% (inactive). For `c1ccc(OCc2noc(COc3ccc4ncccc4c3)n2)cc1`, the inhibition was 64.9% (active). For `COc1c(O)cc(O)cc1O`, the inhibition was 19.6% (inactive). With `CC1CCc2nc(NC(=O)c3ccc([N+](=O)[O-])s3)sc2C1` (configuration not stated) the inhibition was 102% (active). In the case of `Cc1ccc(Oc2ccc3c(C4CC4)noc3n2)cc1F`, the inhibition is reported as 64.9% (active). With `Cc1nnc(NC(=O)c2ccc(S(=O)(=O)Nc3cccc(C(F)(F)F)c3)o2)s1` the inhibition was 66.4% (active). For `Cc1cc(=O)[nH]c(-n2nc(C3CC3)cc2NC(=O)c2ccccc2F)n1`, the inhibition was 101% (active). In the case of `CN1CCC[C@@H]1CCO[C@](C)(c1ccccc1)c1ccc(Cl)cc1`, the inhibition is reported as 37.7% (inactive). For `Cc1nc(NC(=O)CNC(=O)Cc2cccc(F)c2)sc1SCC#N`, the inhibition was 81.8% (active). With `CN(Cc1cccnc1)C(=O)c1cc(COc2ccc(F)c(F)c2)on1` the inhibition was 60.5% (active). With `CC(C)c1nc2c(c(=O)c3ccccc3n2C)c(=O)n1Cc1ccccc1` the inhibition was -29.9% (inactive). For `COc1ccc2cc(CN(C)c3ccc(C#N)cn3)ccc2c1`, the inhibition was 19.4% (inactive). With `O=C(NS(=O)(=O)C1CCCC1)c1ccc(F)c(F)c1` the inhibition was 25.9% (inactive). For `O=C(c1cc(-c2cccs2)on1)N1CCCC1`, the inhibition was 51.3% (active). For `CCCCNC(=S)N(C)N=Cc1sccc1C`, the inhibition was 29% (inactive). For `CCS(=O)(=O)c1ccc(NC(=O)Cc2ccc(Cl)c(Cl)c2)cc1`, the inhibition was 41.3% (inactive). For `O=C(Nc1ccc(Oc2ccccc2)nc1)C1CCN(C(=O)[C@@H]2C[C@@H]3C=C[C@H]2C3)CC1`, the inhibition was 56.1% (active). In the case of `Oc1ccc(NC(=S)Nc2ccc(OC(F)F)cc2)cc1`, the inhibition is reported as 94.3% (active). In the case of `c1ccc(-c2nc3c(ccc4ccccc43)[nH]2)cc1`, the inhibition is reported as 89.8% (active). In the case of `O=C(Nc1ncc(Cl)s1)C1CC1c1ccco1` (configuration not stated), the inhibition is reported as 86.5% (active). For `N#Cc1ccc(-c2ccc(OCC(=O)c3ccc4c(c3)CC(=O)N4)cc2)cc1`, the inhibition was 39.1% (inactive). For `Clc1ccc(NN=Cc2ccccn2)cc1Cl`, the inhibition was 14.1% (inactive). For `O=S(=O)(NC(C1CC1)C1CC1)c1cccc(Br)c1`, the inhibition was 14.3% (inactive). With `Cc1ccc(NC(=O)C2CC(=O)N(C3CC3)C2)cc1C(F)(F)F` (configuration not stated) the inhibition was 63.6% (active). In the case of `CC1CCC(N(C)C(=O)NCc2ncc(-c3ccccc3)o2)CC1` (configuration not stated), the inhibition is reported as 76.1% (active). For `CCCn1c(C2CCCCC2)nc2c(c(=O)c3ccccc3n2C)c1=O`, the inhibition was 12.9% (inactive). In the case of `COc1ccc(-c2nc(CN(C)Cc3ccc4nsnc4c3)c(C)o2)c(C)c1C`, the inhibition is reported as 12.7% (inactive). For `CC(c1ccco1)N(C)C(=O)NCCc1cc(F)ccc1F` (configuration not stated), the inhibition was 21.2% (inactive). With `Nc1nc(Cl)cc(N2CCN(Cc3ccc4c(c3)OCCO4)CC2)n1` the inhibition was 6.34% (inactive). In the case of `CCN1CCc2c(sc(NC(=O)C3CC3)c2-c2nc3ccccc3s2)C1`, the inhibition is reported as 36% (inactive). With `Cc1ccc(NC(=O)c2ccc([N+](=O)[O-])s2)cc1` the inhibition was 78.9% (active). In the case of `O=C(Cc1ccsc1)NCC12CC3CC(CC(C3)C1)C2`, the inhibition is reported as 75.4% (active). With `O=c1cccnn1CCNS(=O)(=O)c1ccc(Cl)s1` the inhibition was 99.9% (active). In the case of `Cc1cnc(C)c(Nc2nc(C(N)Cc3ccc(Cl)cc3)cs2)n1` (configuration not stated), the inhibition is reported as 78.6% (active). In the case of `COc1ccc(S(=O)(=O)NCCC(C)C)cc1`, the inhibition is reported as 3.91% (inactive). For `CCN(CC)C(=S)S`, the inhibition was 92.6% (active). In the case of `Cc1ccccc1C(C)NS(=O)(=O)c1ccc(Cl)cc1` (configuration not stated), the inhibition is reported as 17.3% (inactive). In the case of `Oc1ccc(C2=CCN(c3nnc(Br)s3)CC2)cc1`, the inhibition is reported as 95.1% (active).
